Only some compounds are listed: those with a hit (about 4.5% of all), similar ones and a draw of the others.
Efflux pump inh = inhibitors of Candida efflux pumps in yeast, primary screen, S. cerevisiae, Nile Red, multiplex. S. cerevisiae Candida pump triplex. inhibition, % at 10 µM. 0.44% of 330,000 active. AID 485275, 2010;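 active = plate passing quality check with inhibition over a set limit, or well fluorescence over plate mean plus 4 SD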;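 also: Nile Red retained in pooled yeast measured as flow cytometry median fluorescence; 0% = buffer negative control and 100% = Enniatin B positive control; higher means more Nile Red kept so more efflux inhibition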
Rtt109 HAT inh = inhibitors of C. albicans Rtt109/Vps75 HAT, primary screen, biochemical, ThioGlo CoA-SH fluorescence, plate reader; purified Rtt109/Vps75, 4 h; inhibition, % at 34.9 µM; 0.16% of 330,000 active;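 active = inhibition of at least 50% in every replicate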
ALR H2O2 inh = inhibitors of human ALR sulfhydryl oxidase, primary screen, biochemical, H2O2 detection, HRP-luminol luminescence, single point; purified ALR, DTT oxidation; FAD-linked sulfhydryl oxidase ALR (Homo sapiens), P55789; inhibition, % (concentration not given with the values); 3.8% of 290,000 active;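 active = mean replicate inhibition above about 79%, with every replicate also reaching it, limit read from the data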
Target sequence (P55789 whole entry, looked up): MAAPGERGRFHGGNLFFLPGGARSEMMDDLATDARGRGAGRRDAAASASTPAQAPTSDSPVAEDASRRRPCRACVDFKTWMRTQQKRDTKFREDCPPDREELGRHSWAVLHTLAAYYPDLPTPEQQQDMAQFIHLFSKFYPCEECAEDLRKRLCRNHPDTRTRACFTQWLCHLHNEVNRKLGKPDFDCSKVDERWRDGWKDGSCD
HDAC3 inhib = HDAC3 deacetylase inhibitors, primary screen, biochemical, fluorescence, cell-free homogeneous | recombinant HDAC3, fluorogenic peptide/trypsin coupled | AID 2718, 2010 | 0.15% of 320,000 active | inhibition, % at 8.3 µM; in the data active = inhibition above about 26%, passing the limit was not always enough
Rce1 inh = yeast Rce1p protease inhibitors, primary screen, biochemical, fluorescence, cell-free homogeneous; CAAX prenyl protease 2 (Saccharomyces cerevisiae (strain ATCC 204508 / S288c)), Q03530; AID 2563, 2010; yeast membranes, quenched prenylated peptide cleavage fluorescence; 0.27% of 290,000 active; calls only;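 active = fall in fluorescence gain of 50% or more versus controls, with final raw signal at or below 3038400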;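 also: plate controls were neutral control wells for no effect and wells lacking membranes for full effect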
Target sequence (Q03530 whole entry, looked up): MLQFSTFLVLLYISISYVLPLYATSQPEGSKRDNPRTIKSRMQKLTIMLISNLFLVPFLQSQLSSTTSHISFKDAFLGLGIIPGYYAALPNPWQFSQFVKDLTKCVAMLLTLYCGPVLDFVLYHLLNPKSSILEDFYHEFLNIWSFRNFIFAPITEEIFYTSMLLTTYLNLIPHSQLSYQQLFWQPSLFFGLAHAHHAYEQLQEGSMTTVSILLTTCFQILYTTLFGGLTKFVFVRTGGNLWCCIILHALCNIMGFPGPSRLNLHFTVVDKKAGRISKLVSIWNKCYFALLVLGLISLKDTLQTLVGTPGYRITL
GRK2 aptamer HTS = compounds blocking aptamer binding on GRK2 – biochemical, human GRK2, bead flow cytometry, HTS, primary screen; AID 488847, 2010; Beta-adrenergic receptor kinase 1 (Homo sapiens), P25098; 0.59% of 330,000 active; inhibition of aptamer binding, % at 10 µM; FAM-aptamer displacement from GRK2;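 active = inhibition of aptamer binding above 40%, roughly 3 SD of noise, on plates passing a quality check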;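 also: median bead fluorescence of bound FAM aptamer so fluorescent compounds give negative values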
* = called active by the depositor; i = inactive; ? = inconclusive; / = no result given; + = active, no number.

SMILES	Efflux pump inh	Rtt109 HAT inh	ALR H2O2 inh	HDAC3 inhib	Rce1 inh	GRK2 aptamer HTS
CCOc1ccc(NC(=O)CCS(=O)(=O)c2ccc(C)cc2)cc1	0	-7	-4	0	i	3
CC(OC(=O)CCC1CCCC1)C(=O)Nc1ccccc1[N+](=O)[O-] (centres undefined)	0	-19	5	6	i	2
COc1ccc(NC(=O)CSc2nc(O)cc(=O)n2-c2ccccc2OC)cc1	0	0	98*	-1	i	4
Oc1ccc(N2CCN(Cc3nc4ccccc4[nH]3)CC2)cc1	0	-2	99*	1	/	0
CC1C(=O)NN=C1C(=O)N/N=C\c1ccc(O)cc1O (centres undefined)	0	-18	98*	4	i	0
Cc1ccccc1Nc1c(-c2ccccn2)nc2ccccn12	0	-2	99*	1	i	0
O=C(CSc1nc(O)cc(=O)[nH]1)C1CC1	0	-3	86*	1	i	0
COc1ccc2nc3cccc(OC)c3nc2c1	0	-3	/	1	i	2
COc1ccc(-c2nc(CSCC(=O)NCc3ccco3)c(C)o2)cc1	0	-2	99*	4	i	2
CCc1ccc(-c2nc(CSCC(=O)N3CCN(c4ncccn4)CC3)c(C)o2)cc1	0	5	97*	5	i	1
CN(C)c1cc[n+](CC(=O)c2ccc(OC(F)F)cc2)cc1	0	-1	-4	-3	i	0
Cc1nc(NC(=O)c2cccc(Cl)c2)sc1C(=O)N1CCCCC1	0	-4	/	17	i	0
COC(=O)c1ccc(CSc2nc3c(cnn3-c3ccc(C)cc3)c(=O)[nH]2)o1	0	-1	0	4	i	2
O=C(Nc1ccc2c(c1)nc1n2CCSC1)c1ccco1	0	3	99*	10	i	1
N=C(N)SCc1ccccc1Cl	0	2	100*	4	i	1
O=C(Nc1ccn(Cc2c(F)c(F)cc(F)c2F)n1)c1ccc(COc2ccccc2Cl)cc1	0	5	1	9	i	1
O=C(C1CCC1)N1CCN(c2ccc(Cl)cc2)CC1	0	4	93*	6	i	1
COCC1CCN(C(=O)CC2C(=O)NCCN2Cc2cccc(Oc3ccccc3)c2)CC1 (centres undefined)	3	0	-6	-1	i	0
CSc1nc(-c2ccc(Cl)cc2Cl)[nH]c(=O)c1C#N	0	8	96*	-11	i	0
NC(=O)c1cc[n+](CC(=O)NC(=O)Nc2ccccc2)cc1	0	5	67	-8	/	0
O=C(CCC(=O)OCC(=O)c1ccc([N+](=O)[O-])cc1)NC1CCCCC1	0	-1	80*	5	i	0
CCOC(=O)C1CCN(C(=O)c2cc(C(C)(C)C)nn2Cc2ccccc2)CC1	0	1	6	3	i	0
Cc1nc2c3ccccc3nc(NNC(=O)CCC(=O)N3CCN(c4ccc(F)cc4)CC3)n2n1	0	2	90*	12	i	1
O=C(NN=C1CCCC1)c1cc(Br)ccc1O	0	2	75	0	i	28
CC[N+](CC)(CC)CC(=O)Nc1ccc(SC(F)F)cc1	0	12	-11	?	i	5
SMILES	Efflux pump inh	Rtt109 HAT inh	ALR H2O2 inh	HDAC3 inhib	Rce1 inh	GRK2 aptamer HTS
Cc1cn(CC(=O)NCC(c2ccccc2)c2ccccc2)c(=O)[nH]c1=O	/	-1	/	/	/	/
CCc1c(C)sc(NC(=O)c2cc(C)no2)c1C#N	0	22	93*	4	i	3
Cc1ccc(C(=O)Nc2nc(-c3ccccn3)cs2)s1	1	4	87*	2	/	4
CCOC(=O)C1CCN(C(=O)/C=C/c2ccc3c(c2)OCO3)CC1	0	-4	/	-6	i	0
COc1cccc(-c2sc3ccc(OC)cc3c2-c2ccc(O)cc2)c1	0	-14	-4	2	/	0
CC(=O)Nc1ccccc1C(=O)C(=O)Nc1cccc(C(=O)NCc2ccccc2)c1	0	1	-1	?	i	0
NC(=O)c1ccc(-c2ccc(Br)cc2)o1	0	-11	98*	2	i	0
CNC(=S)N1CCN(c2cccc(OC)c2)CC1	0	-12	99*	0	i	2
CC1Cc2nc(SCC(=O)Nc3ccc4c(c3)OCCO4)n(C)c(=O)c2S1 (centres undefined)	0	?	94*	-1	i	2
CCC(c1nnc(SCC(=O)Nc2ccc(C(=O)Nc3ccccc3OC)cc2)o1)N(C)C (centres undefined)	0	-2	99*	1	i	0
COc1cccc(/C=C/C(=O)OCC(=O)Nc2ccc(Cl)c(S(=O)(=O)N(C)C)c2)c1OC	0	-5	0	4	+	4
Nc1cc2c(cc1C(=O)c1ccccc1)OCCO2	0	-5	98*	3	i	2
Cc1nnsc1S(=O)c1ccc(Cl)cc1 (centres undefined)	0	/	/	-5	i	0
CC(NC(=O)c1ccc2c(c1)OCO2)C(c1cccs1)N1CCN(c2ccccc2)CC1 (centres undefined)	0	-4	30	-1	i	0
O=S(=O)(NCC(c1ccco1)N1CCN(c2ccccc2F)CC1)c1ccccc1 (centres undefined)	0	5	1	6	i	3
CCOC(=O)N1CCN(C(=O)CS(=O)Cc2nc(-c3ccc(OC)c(OC)c3)oc2C)CC1 (centres undefined)	1	0	99*	-2	i	3
COc1ccc(CCNC(=O)COC(=O)C2CC2)cc1OC	0	3	-1	-5	/	0
CC(C)c1c(C(=O)N/N=C/c2c[nH]c3ccccc23)nnn1-c1nonc1N	0	5	20	2	+	0
Cc1occc1-c1nnc(SCC(=O)Nc2nc(-c3ccccc3)cs2)o1	0	-6	-8	0	i	0

Source: PubChem BioAssay
